# Hits are enriched below; roughly 18% of the tested compounds scored in any of these assays.
# TDP1 inh: blocks human tyrosyl-DNA phosphodiesterase 1. Q9NUW8. recombinant TDP1, AlphaScreen DNA substrate cleavage. Potency, µM (titrated, usually from 130 µM), inactives show top-dose activity change, negative = inhibition, usual class: inhibitors. actives 0.28% (n = 350,000); note: potency is the fitted concentration of half-maximal effect; nearly all actives have a fitted effect of over 40% in size
#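 Recombinant E. coli-expressed Tdp1 (1 nM) preincubated with compound 15 min at RT, then 5'-biotin/3'-phosphotyrosine-FITC DNA substrate (15 nM) added for 5 min. AlphaScreen beads (10 ug/ml) added, 10 min RT; tyrosine-FITC cleavage read as signal loss.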
# IL-1B inflam inh: blocks inflammasome-driven IL-1 beta release; THP-1 LPS/ATP IL-1B secretion, AlphaLISA, 16 h; active compounds read low; AID 743279; activity change, % at 57.5 µM; actives 4.7% (n = 360,000); in the data active = activity change below about -50%; inconclusive = mostly about -30% to -49%
#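 Secreted IL-1B measured by AlphaLISA bead assay after 16 h compound exposure of THP-1 cells; compounds (final up to 57.5 uM) added 1 h before LPS (250 ng/mL) and ATP (1.25 mM) stimulation; lower signal means less secretion.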
# DT40 TDP1 CPT: DT40-hTDP1 cell growth loss with CPT. actives 12% (n = 420,000). chicken DT40 Tdp1-/-;hTDP1 cells + 20 nM CPT, ATP luminescence, 48 h. Potency, µM (titrated, usually from 46.2 µM), without a hit: at the highest dose activity change, negative = growth inhibition, hits mostly inhibitors; note: potency is the fitted concentration of half-maximal effect; nearly all actives have a fitted effect of over 55% in size
#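 Cell growth measured by CellTiter-Glo luminescence after a minimum 48 h, 37 C compound exposure with 20 nM CPT in Tdp1-knockout DT40 cells stably expressing hTDP1, seeded 400/well; qHTS titration format.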
# TDP1 cell noCPT: qHTS for Inhibitors of human tyrosyl-DNA phosphodiesterase 1 (TDP1): qHTS in cells in absence of CPT | DT40 Tdp1-/- hTDP1 cells, no CPT, ATP luminescence, 48 h | Potency, µM (doses to about 46.2 µM), inactives show at the highest dose activity change, negative = growth inhibition, usual class: inhibitors | actives 15% (n = 420,000); note: potency is the fitted concentration of half-maximal effect; nearly all actives have a fitted effect of over 55% in size
#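 Growth kinetics read by CellTiter-Glo luminescence after ≥48 hr at 37 °C. Cells: DT40 Tdp1-/- stably carrying human TDP1, 400 per well, compound exposure in the absence of CPT (DMSO vehicle).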
# Six1-Eya2 blk: inhibitors of human Six1/Eya2 interaction; Q15475+O00167; AlphaScreen GST-Six1/His-Eya2 binding, biochemical; active compounds read low; activity change, % (concentration not given with the values); actives 0.56% (n = 360,000); AID 651725; in the data active = activity change below about -65%; inconclusive = mostly about -30% to -63%
#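 Compounds are tested against tagged Six1 and Eya2 proteins bridged by glutathione donor and nickel acceptor beads; after a one-hour incubation at 37 °C without light, AlphaScreen emission is recorded.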
# CtBP-E1A inh: inhibitors of CtBP/E1A interaction; AlphaScreen GST-E1A/His-CtBP binding, 1536-well; active compounds read low; activity change, % (test concentration not listed); actives 0.49% (n = 340,000); AID 651724; in the data active = activity change below about -65%; inconclusive = mostly about -30% to -63%
#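 Steps: dispense buffer (Tris pH 8.0, NaCl 300 mM, TCEP 1 mM, BSA, Tween 20); add 5X protein mix (GST-E1A, His-CtBP, 125 nM each); pin 23 nL compound; 2 h at 37 °C, dark; add 5X beads (50 ug/mL); 1 h; read.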
# * = called active by the depositor; ? = inconclusive; / = no result given; [ ] = another dose, or the depositor's remark. Unless noted, calls come from the whole dose curve; as a rule, active = well fitted curve in the direction sought with a large enough effect; inconclusive = small, poorly fitted or top-dose-only effect, or another doubt; inactive = no such curve, though single readings can be large; an effect the other way counts as inactive or inconclusive. % is set by controls: 0 for no effect and ±100 for the full control effect.
SMILES,TDP1 inh,IL-1B inflam inh,DT40 TDP1 CPT,TDP1 cell noCPT,Six1-Eya2 blk,CtBP-E1A inh
Cc1cc(C)nc(SCC(=O)N/N=C/c2cccn2-c2ccc(O)cc2)n1,9%,-5,-2%,1%,-20,-10
N#C/C(=C/c1ccc(CNC(=O)C(=O)Nc2cc(Cl)cc(Cl)c2)o1)C(=O)NCc1cccnc1,-2%,10,?,?,0,5
O=C(Nc1ccccc1)c1nc[nH]c1C(=O)NCCCCCCNC(=O)c1[nH]cnc1C(=O)Nc1ccccc1,2%,-7,7.3µM*,8.2µM*,1,5
CCOC(=O)C1=C(C)N(C)C(C)=C(C(=O)OCC)C1c1ccsc1,-4%,-15,?,15µM*,-1,6
Cc1ccc(Cn2c(CN3CCC(C(=O)NCc4ccccc4C)CC3)cc3ccccc32)cc1,-2%,/,21µM*,16µM*,/,/
CCn1c2ccccc2c2nnc(SCC(=O)N(C)C3CCS(=O)(=O)C3)nc21 (stereo not drawn),-4%,0,-4%,0%,0,-1
c1ccc2c(OCCCCN3CCCC3)cccc2c1,/,-2,?,26µM*,-5,/
Cc1cccc(CNc2cc(-c3ccccc3CN(C)C)ncn2)c1,-1%,/,?,?,/,/
CCOc1ccc(CCNC(c2cccc(Cl)c2)c2nnc(-c3ccccc3)o2)cc1OCC (stereo not drawn),5%,/,16µM*,26µM*,/,/
Cc1csc(=O)n1CC(=O)OCC(=O)Nc1ccc(C(N)=O)cc1,-13%,0,-7%,6.5µM*,13,/
S=C(Nc1ccc(Oc2ccc(NC(=S)NC3CCCCC3)cc2)cc1)NC1CCCCC1,-5%,-2,?,?,-14,-14
COC(=O)C1CCN(C(=O)c2ccc3nc(-c4cccc(OC)c4)oc3c2)CC1,6%,8,-25%,-28%,0,7
O=C(Sc1ccc(Cl)cc1)c1ccccn1,/,-83*,16µM*,16µM*,-13,-30
Cn1c(=S)[nH]c2[nH]c(=O)cnc2c1=O,5%,10,9%,-18%,5,17
Cn1nc(C(C)(C)C)cc1C(=O)Sc1cccc(Br)c1,/,-81*,3.7µM*,10µM*,13,4
Cc1cccc(NC(=O)C2CCN(S(=O)(=O)c3c(C)noc3/C=C/c3ccco3)CC2)n1,3%,?,16µM*,23µM*,-2,-2
OCCCc1nc2ccccc2n1CCc1ccccc1,6%[56.1 µM],-1,0%,-8%,0,1
CCOc1ccc(NS(=O)(=O)c2ccc(NS(=O)(=O)c3cccs3)cc2)cc1,4%,23,0%,-20%,3,-4
Cc1noc(C)c1S(=O)(=O)N1CCCC(C(=O)NC2CCCCC2)C1 (stereo not drawn),8%,4,-28%,-6%,-1,9
Cc1ccc(NC(=O)c2nc(S(C)(=O)=O)ncc2N(Cc2ccco2)Cc2cccs2)cc1C,4%,/,?,?,/,/
